The list is a sample of the results.
aSyn UTR act – Activators via SNCA 5'UTR binding, MLPCN; activity score, % (tested at 7.5 µM), hits read low; AID 1814; hit rate 7.1% among 300,000; alpha-synuclein 5'UTR reporter, activators screen; in the data active = activity score below about -60%
Hits are given with their value; – = inactive.

SMILES	aSyn UTR act
CCOc1ccc(OCc2ccc(C(=O)N3CCCC(C)C3)cc2)cc1 (stereo not given)	-63
CN(C)/N=C/C=C1\CCC/C(=C\c2ccc(F)c(F)c2)C1=O	-421.6
CC(C)CSc1nc2ccccc2[nH]1	-95
Cc1cc(NC(=O)Nc2ccc(Cl)cc2)no1	-109.6
CCN(CC)C(=O)CSc1nnc(-c2ccccc2)o1	-137
COc1ccc(NC(=O)Nc2cccs2)cc1Cl	-167
CC(C)CC(=O)Nc1nnc(-c2ccco2)s1	-151
COc1ccccc1-c1nnc(SCC(=O)Nc2ccc(Cl)cc2Cl)o1	-83
C=CCNc1sc(C(=O)c2ccccc2)c(N)c1C#N	–
N#C/C(=C\Nc1ccccc1O)c1nc2ccccc2o1	-111.8
Cc1ccc(OCC(=O)Nc2ccccc2F)cc1	-72
COc1ccc(Oc2nccc(-c3ccc(F)cc3)c2C#N)cc1	-82.1
O=[N+]([O-])c1ccc2nc(-c3ccccc3)n(OCc3ccc(Cl)cc3)c2c1	-87
CC(C)(C)c1ccc(C(=O)Nc2ccc(CN3CCS(=O)(=O)CC3)cc2)cc1	-68.2
COc1ccc(/C=C/C(=O)c2c(O)cc(C)oc2=O)c(OC)c1	-230
O=[N+]([O-])c1cc(C=Nc2ccc3ccccc3c2)ccc1Br	-119
O=C(NC(=S)NCCC1=CCCCC1)c1ccc(Br)o1	-115
COc1ccc2c(Cl)c(C(=O)NC3CCS(=O)(=O)C3)sc2c1 (stereo not given)	-79.9
Cc1ccc(-n2ncc3ccccc3c2=O)cc1Cl	-143
COc1nc(NC2CCCCC2)nc(NC(C)(C)C)n1	-69.8
COc1ccc(C(=O)N[C@H](C(=O)Nc2nc3c(s2)CCCC3)C(C)C)cc1	-201.3
COc1cccc(/C=N/NC(=O)c2[nH]nc3c2CCc2ccccc2-3)c1	-68.6
O=C(N/N=C/c1ccccc1[N+](=O)[O-])c1ccc2nc[nH]c2c1	-113
COc1ccc2nc(NC(=O)CSC3=NCCS3)sc2c1	-88.1
CC(C)(C)c1cc[n+](C2=C([O-])c3ccccc3C(=O)/C2=N\S(=O)(=O)c2ccccc2)cc1	–
SMILES	aSyn UTR act
COc1cccc(NC(=O)c2nnn(CCc3ccccc3)c2N)c1	-127
CCOc1cccc2cc(C(=O)NCCC3=CCCCC3)c(=O)oc12	-95
NC(=O)N/N=C/c1sc(N2CCCCC2)nc1-c1cccs1	-66.6
CN1CCN(c2ccccc2NC(=O)c2cc3c(s2)-c2ccccc2OC3)CC1	-71
Cc1ccc(C(=O)c2coc3ccc(O)cc23)cc1	-64
CCCc1ccc(-c2cc(C(=O)NN3CCOCC3)c3ccccc3n2)cc1	-93.0
N/C(=N\NC(=O)Nc1ccccc1)c1ccccn1	-168
Cn1c(O)c(N=NC(=O)c2ccco2)c2ccccc21	-80.0
Cc1ccccc1C(=O)O/N=C(\N)c1ccc([N+](=O)[O-])cc1	-127
Cc1coc2c1C(=O)C(=O)c1c-2ccc2c(C)cccc12	-64.2
CCn1c(COc2ccccc2C)nc2ccccc21	-131
c1ccc(CSCc2nc3ccccc3[nH]2)cc1	-91
COc1ccc(/C(C)=N/NC(=O)OC(C)(C)C)cc1[N+](=O)[O-]	-68
Cc1ccc(CC2CC(=O)N(Cc3ccco3)C2=O)cc1 (stereo not given)	-128.5
COc1ccc(C2CC(c3ccc(OC)c(OC)c3)=NN2S(C)(=O)=O)cc1 (stereo not given)	-169
CC(C)[C@H](NC(=O)c1ccccc1Cl)C(=O)Nc1nc(-c2ccccn2)cs1	–
Cc1ccccc1-c1nc(-c2ccc(Br)o2)no1	-110
O=C(Oc1c(CN2CCOCC2)cc(Cl)c2cccnc12)c1ccc(F)cc1	–
COC(=O)c1sccc1-c1ccc(C(=O)Nc2ccccc2)o1	-115.1
O=C1CC(/C=C/c2ccccc2)=Nc2ccccc2N1	-252.2
CN(C)S(=O)(=O)c1ccc2nc(NC(=O)c3cccnc3)sc2c1	-68
COc1ccc(NC(=O)Nc2cccc(Cl)c2Cl)c(OC)n1	-71.9
CS(=O)(=O)N1CCc2cc(C(=O)Nc3ccc(Br)cc3)ccc21	-76.6
COc1cc2c(cc1NC(=O)C(C)OC(=O)/C=C/c1ccc(OC(F)F)cc1)oc1ccccc12 (stereo not given)	-150
CN(C)C(=O)c1cc(C(=O)c2ccc(F)cc2Cl)c[nH]1	-92.6
SMILES	aSyn UTR act
CC(C)Sc1nc2ccc(N3C(=O)C4CCCCC4C3=O)cc2s1 (stereo not given)	-126.5
Cc1ccc(NC(=O)CCc2ccc(C)o2)c(Br)c1	-72
O=C(Cc1ccc(-c2ccccc2)cc1)Nc1ncccc1O	-96.6
CCN(Cc1cnn(C)c1)C(=O)c1cc(COc2ccc3c(c2)CCCC3)on1	-72.7
O=C(N=C1c2ccccc2CN1c1ccc(F)c(Cl)c1)c1cccnc1Cl	-106
CCc1ccc(NC(=O)c2cccnc2)cc1	-79
Cc1cccc(N2CSC3=C(C#N)C(c4ccc(C)o4)CC(=O)N3C2)c1 (stereo not given)	-86
O=C(Nc1ccc2nn(-c3ccc(F)cc3)nc2c1)c1cccnc1	-93.6
O=C(Nc1nccs1)c1ccc(Br)cc1	-160.8
CCOc1ccc(NC(=O)CCC(=O)NNC(=O)COc2ccc(C)cc2Br)cc1	-76.9
O=C(NNC(=O)c1ccccc1Br)c1cccc(Cl)c1	-92
COc1ccc(CCn2c(=N)c(C(=O)NC3CCCC3)cc3c(=O)n4ccccc4nc32)cc1OC	-62
COc1ccc2nc3sc(C(=O)NCc4cccs4)c(N)c3cc2c1	-97
Oc1ccc(C2=NNC(=NCc3ccc4c(c3)OCO4)SC2)c(O)c1	-87.3
COc1cccc(N2CCN(C(=O)c3ccc(CS(=O)c4ccccc4C)o3)CC2)c1 (stereo not given)	–
Cc1sc(NC(=O)c2ccc(Cl)s2)c(C(N)=O)c1C	-284
Cc1nnc(NC(=O)c2ccc3ccccc3n2)s1	-152
Cc1cc2nc(N3CCN(C(=O)c4cccs4)CC3)sc2cc1C	-129.8
CC1CCC/C(=N/Nc2nc3ccccc3s2)C1 (stereo not given)	-133.7
O=C(NC(Nc1nc2ccc([N+](=O)[O-])cc2s1)(C(F)(F)F)C(F)(F)F)c1cccnc1	–
Cc1sc(=NC(=O)c2ccco2)n(C)c1-c1ccc(F)cc1	-113.1
c1ccc(-c2cc(N3CCCCC3)ncn2)cc1	-135
Cc1ccc([N+](=O)[O-])cc1N/C=C1\CCc2ccccc2C1=O	-163
Cc1ccc(NC(=O)C2OCCc3ccccc32)cc1C (stereo not given)	-62
O=C(Nc1ccc(-c2nc3ccccc3s2)cc1)C1=COCCO1	–
SMILES	aSyn UTR act
Cc1cc(N2CCOCC2)nc2ccc(Cl)cc12	-111
CCCC(=O)Nc1sc(C(=O)Nc2cccc(N)c2)c(C)c1C(=O)OC	-83.8
CC1(C)Cc2c(sc(NC(=O)Nc3ccccc3)c2C(N)=O)CO1	-158.4
CSc1cccc(NC(=S)N2CCC(c3ccccc3)C2)c1 (stereo not given)	-76.1
CC(C)(O)C(=O)N/N=C\c1ccc(OC/C=C/c2ccccc2)cc1	-96
Cc1cc(C)n(CC(O)COc2ccc3ccccc3c2)n1 (stereo not given)	-113.9
O=C(Nc1nc2c(s1)CCCC2=O)c1cnccn1	-88.2
Cc1nnc(Nc2ccc3c(c2)OCO3)c2ccccc12	-80.3
CCOc1cc(/C=C2/NC(=O)N(CC(=O)OC)C2=O)ccc1O	-66.0
CCN(CC)c1ccc(/C=N/NC(=O)c2ccccn2)cc1	-125
CC(C)Oc1cc(O)c2c(=O)c(-c3ccc(O)cc3)coc2c1	-138.3
COc1ccc(-c2oc3ccc(N4CCOCC4)cc3c2C#Cc2ccc(N)cc2)cc1	-92
CC(=O)Nc1ccc(NC2=C/C(=N/S(=O)(=O)c3cccs3)c3ccccc3C2=O)cc1	–

Screens (PubChem)
